LYPLA2 counter: LYPLA2 inhibitors, primary screen, counter-screen for PME1 inhibitor project, biochemical, fluorescence polarization, FP-Rh probe ABPP | inhibition, % at 5.9 µM | recombinant LYPLA2 | AID 2177, 2009 | actives 0.38% (n = 320,000) | Acyl-protein thioesterase 2 (Homo sapiens), O95372;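 active = inhibition above the screen-wide mean plus 3 SD, limit set per campaign, cut at about 26% in these data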;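 also: 0% = LYPLA2 with DMSO and 100% = wells lacking LYPLA2 enzyme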
PAFAH1B2 inh: PAFAH1B2 enzyme inhibitors, primary screen, biochemical, fluorescence polarization, human. Platelet-activating factor acetylhydrolase IB subunit alpha2 (Homo sapiens), P68402. recombinant PAFAH1B2, FP-rhodamine activity probe. inhibition, % at 3.39 µM. actives 1.2% (n = 340,000). AID 492953, 2010;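 active = inhibition above the mean of all tested compounds plus 3 SD, cut at about 24% in these data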;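 also: 0% = enzyme with DMSO and 100% = wells lacking PAFAH1B2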
Target sequence (P68402 whole entry, looked up): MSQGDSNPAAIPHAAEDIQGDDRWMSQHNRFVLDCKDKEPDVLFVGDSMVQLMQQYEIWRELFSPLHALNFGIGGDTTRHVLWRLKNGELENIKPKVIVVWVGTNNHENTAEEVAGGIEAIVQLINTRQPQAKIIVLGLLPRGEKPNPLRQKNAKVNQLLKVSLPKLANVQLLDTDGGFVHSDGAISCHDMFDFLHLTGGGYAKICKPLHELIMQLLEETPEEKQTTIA
PAFAH1B3 inh: PAFAH1B3 enzyme inhibitors, primary screen, biochemical, fluorescence polarization, human; Platelet-activating factor acetylhydrolase IB subunit alpha1 (Homo sapiens), Q15102; recombinant PAFAH1B3, FP-rhodamine probe; inhibition, % at 3.39 µM; actives 0.28% (n = 340,000);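 active = inhibition above the screen-wide average of all tested compounds plus 3 SD, cut at about 25% in these data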;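 also: 0% = enzyme with DMSO only and 100% = wells lacking PAFAH1B3 protein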
Target sequence (Q15102 whole entry, looked up): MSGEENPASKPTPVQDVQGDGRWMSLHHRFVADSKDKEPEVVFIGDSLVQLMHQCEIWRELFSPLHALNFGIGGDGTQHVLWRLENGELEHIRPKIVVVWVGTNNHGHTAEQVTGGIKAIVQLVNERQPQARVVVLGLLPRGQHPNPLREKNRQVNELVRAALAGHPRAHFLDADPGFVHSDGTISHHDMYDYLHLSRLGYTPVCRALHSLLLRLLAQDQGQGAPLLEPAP
PAFAH2 inh: PAFAH2 enzyme inhibitors, primary screen, biochemical, fluorescence polarization, human | inhibition, % at 3.39 µM | actives 0.99% (n = 340,000) | recombinant PAFAH2, FP-rhodamine activity probe;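 active = inhibition above the mean over all tested compounds plus 3 SD, cut at about 30% in these data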;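 also: inhibitors block probe labeling of enzyme so polarization drops; 0% = enzyme with DMSO and 100% = wells lacking PAFAH2 protein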
LYPLA1 counter: LYPLA1 inhibitors, primary screen, counter-screen for PME1 inhibitor project, biochemical, fluorescence polarization, FP-Rh probe ABPP | AID 2174, 2009 | actives 0.16% (n = 320,000) | inhibition, % at 5.9 µM | recombinant LYPLA1 | Acyl-protein thioesterase 1 (Homo sapiens), O75608;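 active = inhibition above the mean of all tested compounds plus 3 SD, set per campaign, cut at about 14% in these data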;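 also: inhibitors block serine hydrolase probe labeling of LYPLA1 so polarization falls; 0% = enzyme with DMSO and 100% = wells lacking LYPLA1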
pPAFAH FP inh: pPAFAH enzyme inhibitors, primary screen, biochemical, fluorescence polarization, human | Platelet-activating factor acetylhydrolase (Homo sapiens), Q13093 | recombinant pPAFAH, FP-rhodamine probe fluorescence polarization | inhibition, % at 3.39 µM | actives 1.5% (n = 330,000);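 active = inhibition above the mean inhibition across the screen plus 3 SD, cut at about 25% in these data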;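 also: inhibitors block binding of the rhodamine activity-based probe so polarization drops; 0% = enzyme with DMSO and 100% = wells lacking pPAFAH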
Starred values were filed as active, the others as inactive; . = not tested or not shown. A selection: hits, their analogues and other compounds. The true share with any hit is near 2.9%.

SMILES	LYPLA2 counter	PAFAH1B2 inh	PAFAH1B3 inh	PAFAH2 inh	LYPLA1 counter	pPAFAH FP inh
NCC(=O)NCC(=O)NC[C@H]1O[C@@H](n2cnc3c(N)ncnc32)[C@H](O)[C@@H]1O	.	8	11	1	.	2
Cc1cccc(/C=C2/Sc3ccc(C(=O)NCCCN4CCOCC4)cc3NC2=O)c1	14	8	-5	-14	1	26*
O=C(N/N=C/c1ccc(-c2cccc([N+](=O)[O-])c2)o1)c1cccs1	4	3	3	7	4	10
O=S1(=O)CCOC[C@H](CC2CCCCC2)N1Cc1ccc(Cl)cc1	1	29*	-1	-1	-3	-2
O=C1CN(C(=O)c2cccc(F)c2)C(c2ccc(F)cc2)c2cc(F)ccc2N1 (stereo unspecified)	-2	8	0	1	1	-1
COc1ccccc1NS(=O)(=O)c1ccc(O)c(C(=O)OCC(=O)Nc2ccccc2F)c1	6	7	7	34*	3	3
COc1cc(/C=N/NC(=O)C(C)Nc2n[nH]c(=O)[nH]c2=O)ccc1O (stereo unspecified)	-4	-6	4	4	-3	-1
COc1ccc(NC(=O)CC2Nc3cc(C)c(C)cc3NC2=O)c([N+](=O)[O-])c1 (stereo unspecified)	-1	7	-5	-1	-1	26*
O=C(N/N=C/c1cc(Cl)cc([N+](=O)[O-])c1O)NC12CC3CC(CC(C3)C1)C2	3	59*	22	53*	3	10
Cc1ccc(SCCC(=O)NCCSCc2ccccc2C)cc1	0	42*	2	-1	-2	4
Cc1cc(C(=O)CSc2cccc[n+]2[O-])c(C)n1-c1ccc(OC(F)F)cc1	-1	2	5	5	-1	31*
O=C1N[C@@H](Cc2c[nH]c3ccccc23)COC(=O)[C@@H](Cc2ccc(F)cc2)CC/C=C/C[C@@H]1CC(=O)N(CCO)Cc1ccccc1	.	34*	1	-1	.	13
O=[N+]([O-])c1ccc(NCCCNS(=O)(=O)c2ccc(Cl)cc2)c(Cl)c1	27*	14	9	1	-2	12
CCOc1cccc(CNc2ccc(O)cc2)c1OCc1ccccc1Cl	20	5	6	2	7	32*
CC(=O)Cc1nsc(NC(=O)c2ccc(COc3ccccc3)o2)n1	4	2	-4	-9	-1	27*
CC(=O)c1ccc(Nc2cc(C)nc3nc(C)nn23)cc1	-6	3	1	-5	1	-4
Oc1ccc(C2Nc3cccc4cccc(c34)N2)c(O)c1	18	17	36*	-5	3	2
O=c1[nH]c(C2CCCN(S(=O)(=O)Cc3ccccc3)C2)nc2c1nnn2Cc1cccc(Cl)c1 (stereo unspecified)	9	1	-2	4	1	28*
NC(=O)c1ccc(Oc2ccc(Cl)c3ccccc23)c([N+](=O)[O-])c1	9	0	-3	1	-3	34*
CCOc1ccccc1OCC(=O)Nc1cc(C)on1	.	3	6	2	.	5
CC(C)n1c(N2CCN(C(=O)c3cccs3)CC2)nc2ccccc21	1	4	3	-4	-3	-2
O=C(O)CN1C(=O)/C(=C2\C(=O)N(Cc3ccccc3Cl)c3ccccc32)SC1=S	-6	26*	9	3	2	3
S=C1NCCOCCNC(=S)NCCOCCOCCN1	6	-3	0	6	0	26*
CC(C)N(Cc1nc(-c2ccccc2)no1)C(=O)CN(C)S(=O)(=O)c1ccc(Br)cc1	9	2	0	-6	0	6
O=C1CN(C(=O)c2cc([N+](=O)[O-])ccc2Cl)C(c2ccccc2)c2cc(F)ccc2N1 (stereo unspecified)	8	3	-13	10	3	0
SMILES	LYPLA2 counter	PAFAH1B2 inh	PAFAH1B3 inh	PAFAH2 inh	LYPLA1 counter	pPAFAH FP inh
CS(=O)(=O)N(CC(=O)NCc1ccncc1)c1ccc(F)c(Cl)c1	10	7	2	2	3	0
O=C(O)C1(c2ccccc2)CCN(S(=O)(=O)c2ccccc2)CC1	0	16	6	-2	0	5
COC(=O)C1=CN(C(C)c2ccccc2)C=C(C(=O)OC)C1c1cc(OC)c(OC)c(OC)c1 (stereo unspecified)	2	28*	12	4	-1	-3
CCN(CCO)c1nc(SC)nc2c1sc1nc(-c3ccco3)c3c(c12)CCC3	0	-1	-3	0	-5	32*
OC(CNCC1CCCO1)Cn1c2ccccc2c2ccccc21 (stereo unspecified)	4	9	-5	0	0	3
COc1ccc(CCN(C)C(=O)CSc2nnc(C3CC3)n2N)cc1OC	-5	4	3	4	-1	2
CCN(CCCC(=O)c1ccc(F)cc1)CCc1ccccc1	2	1	8	-6	2	4
Cc1ccc(NC(=O)COC(=O)Cc2ccsc2)cc1S(=O)(=O)N(C)C	6	2	3	9	1	19
Cc1ccc2c(c1C)NC(C(=O)O)C1CC=CC21 (stereo unspecified)	9	9	12	44*	-3	65*
CCn1c2ccccc2c2cc(NC(=O)c3ccc(=O)oc3)ccc21	-4	.	.	.	-2	33*
COc1ccc(-n2c(SCC(=O)NCc3cccs3)nc3[nH]ncc3c2=O)cc1	-2	5	3	3	1	4
CC1=C(C(=O)N(C)C)C(c2ccc(C)s2)NC(=S)N1 (stereo unspecified)	3	-3	7	-10	-2	-3
O=C(CSc1nc2ccccc2s1)Nc1ccc(N2CCOCC2)c(Cl)c1	12	2	3	4	-4	7
Cc1ccc(S(=O)(=O)N2CCOCC2)cc1C(=O)OCC(=O)c1ccc(Br)cc1	8	26*	-1	4	-7	-5
Cc1ccc(NC(=O)CCS(=O)(=O)c2ccc(Br)cc2)nc1	-2	12	7	3	-1	4
Cc1ccc(CNC(=O)COC(=O)CCOc2ccc(C)cc2)cc1	2	7	-1	-6	2	27*
COc1ccc(-n2c(SCC(=O)Nc3ccc(NC(C)=O)cc3)nc3ccccc3c2=O)cc1	1	4	-7	0	-8	5
CC1=NN(c2ccc(C)c(C)c2)C(=O)/C1=C\C=C\c1ccc([N+](=O)[O-])o1	11	-3	2	5	6	25*
Nc1ccc(O)c(C(=O)O)c1	5	.	.	.	7	49*

Assay outcomes as filed in PubChem BioAssay.
